From ChEMBL document CHEMBL4513216, “Probing the Open Global Health Chemical Diversity Library for Multistage-Active Starting Points for Next-Generation Antimalarials” (ACS Infect Dis, 2020)
Out of some 69,000 compounds screened, about 8,600 (12%) showed an effect of 50% or more. The sample holds strong results, similar compounds and a random draw of the others, so the mix is not that of the screen.

What follows are molecules tested on Plasmodium berghei (assay: Screen against P. berghei liver stage (PbLuc), transformed with Luciferase, at 10uM). Details: tested at 10 uM.
Assay type: functional, HepG2

SMILES	INHIBITION
CCc1nc(C2NC3(CCCC3)C(=O)N2CC2CC2)cs1 (stereo not given)	61.6%
Cc1nc(CCN2CCCCC2)n(-c2ccc(F)cc2)n1	-8.19%
Cc1cccc2c1cnn2CCCNC(=O)c1ccnn1C	35%
Cc1ccc(C)c(CSc2nnc(C(N)Cc3ccccc3)o2)c1 (stereo not given)	43.8%
CC(C)c1cc(C2CCN(C(=O)Cn3cnc4ccccc43)CC2)[nH]n1	86.6%
Cn1cc(C2CCCN2C(=O)CCCOc2ccc(F)cc2)cn1 (stereo not given)	0.914%
Cn1ccnc1CN1CCCN(C(=O)c2ccc3[nH]cnc3c2)CC1	21%
Cc1nonc1CN1CC[C@@](O)(C2CCOCC2)[C@H](C)C1	47.7%
O=C(NCc1ccncc1)N1CCSCC1c1ccc(Cl)cc1 (stereo not given)	-23.2%
CC(C)C(=O)NC1CCCN(C(=O)c2cc(Cl)ccc2O)C1 (stereo not given)	18.2%
Cc1ccc(-c2ccccc2CC2(C(=O)NC(C)C)CCCNC2)cc1 (stereo not given)	42.1%
Cc1ccsc1C1CCCCCN1Cc1cn(C)nc1C (stereo not given)	49%
Cc1nc(Nc2ncccn2)cc(C2CCCN2CC(C)C)n1 (stereo not given)	56.3%
CC(C)c1nc(CN(C)C(=O)c2ccc3c(c2)OCC(=O)N3)cs1	-19.9%
CN(CC(=O)Nc1cccnc1)CC1CCCN1c1cccnn1 (stereo not given)	53.4%
O=C(NCC1CC1)C1CSCN1S(=O)(=O)c1ccccc1 (stereo not given)	-35.9%
Cn1cc(S(=O)(=O)NC(=O)C2(c3ccccc3)CCC2)cn1	2.97%
O=C(CCc1nc(-c2cccnc2)no1)NCC1CCN(C2CC2)C1 (stereo not given)	11%
Cc1ncc2c(c1CNC(=O)C1(c3ccc(F)cc3)CC1)CCNC2	61.9%
O=C(NS(=O)(=O)Cc1ccon1)c1ccsc1	73.6%
COCCNC(=O)Cn1c(-c2ccc(Cl)cc2)nc(C)c(CCO)c1=O	2.29%
CCCn1nnc(NCc2cc(Br)cc(Br)c2OC)n1	-24%
CNS(=O)(=O)c1ccc(CNC(=O)Nc2cc(C)on2)s1	24.3%
CC(C)CC(Cc1cccc(Br)c1)C(=O)O (stereo not given)	65.4%
CCOc1ccc(C(=O)Nc2c(C)nc3scc(C)n3c2=O)cc1	5.58%
Cc1noc(CN(Cc2cccs2)C2CCS(=O)(=O)C2)n1 (stereo not given)	49.8%
Cc1ccc(CN(CCCN2CCOCC2)Cc2cnn(C)c2)o1	30.15%
CC(C)c1nnsc1CN1CCc2[nH]nc(-c3ccc(F)c(F)c3)c2C1	70.4%

SMILES	INHIBITION
CC(C)(C)CN1CC(O)CN(C(=O)c2cccc(C(F)(F)F)c2)CC1=O (stereo not given)	60.8%
COc1cccc(CNC(=O)C(C)N2CC(n3nc(C)cc3C)C2)c1 (stereo not given)	39.8%
Cc1ccsc1CNC(=O)NC(C)c1ccc2c(c1)CCC(=O)N2 (stereo not given)	-121%
O=C(Nc1ccc(CCN2CCC(O)CC2)cc1)C1CCCOC1 (stereo not given)	20.06%
Cc1ncc2c(n1)CN(CC(=O)Nc1nccs1)CC2	1.78%
c1cnc(N2CCO[C@H]3CN(Cc4csnn4)C[C@H]32)cn1	23.3%
CC1(C)C(C(=O)NCCC2CN(Cc3c[nH]cn3)CCO2)C1(C)C (stereo not given)	55.5%
CCCNS(=O)(=O)c1ccc2[nH]c(=O)cc(C)c2c1	14.3%
CN(C)CCO[C@H]1CN(Cc2ccco2)[C@@H]2COC[C@H]12	30.3%
CCN1C[C@@H]2C[C@H](C(=O)Nc3ccccc3)[C@H](C1)O2	1.94%
CN1[C@@H](c2ccccc2)[C@@H](C(=O)NCc2ccncc2)C[C@@]1(C)C(=O)O	39.6%
CC(CN1CCOCC1)NCC1CCN(c2cnn(C)c(=O)c2)CC1 (stereo not given)	33.5%
O=C(NC1CCc2nccn2C1)c1ccc(NC2CC2)nc1 (stereo not given)	7.58%
CCO[C@H]1CO[C@@]2(CCCN(S(=O)(=O)c3cccnc3)C2)C1	34.6%
CC(C)CCCNC(=O)Nc1ccc(Cl)c(C(N)=O)c1	-57.4%
COC[C@@]12CCO[C@@H]1CCN(C(=O)COc1ccccc1OC)C2	-19.9%
Cc1noc(CNC(=O)C(C)(C)NC(=O)OC(C)(C)C)n1	22%
COCCCN(CCOC)C(=O)Nc1ccccc1-n1cccn1	32.2%
CN(Cc1ccc(Cl)s1)C(=O)CN(C)C1CCCc2ccccc21 (stereo not given)	85.9%
CN1CCCN(Cn2nc(-c3ccccc3F)ccc2=O)CC1	18.2%
COc1ccc(Oc2ncccc2NC(=O)N2CC[C@H](O)C2)cc1	16.3%
CC(C)N(C)S(=O)(=O)c1ccc2c(c1)CCN(C(=O)c1ccccn1)C2	-12.1%
Cc1cncc(C(=O)N2CCCC(O)(CN3CCCC3)C2)c1 (stereo not given)	4.13%
COc1ccc(C(C(=O)O)N2CCN(C3CCCC3)CC2)cc1C (stereo not given)	43%
COc1ccccc1CNc1cnn(CC(F)F)c1	14.5%
CN(C)CCCNC(=O)c1ccccc1NC(=O)c1cc(Cl)ccc1Cl	27.6%
O=C(CO)N1CCC(F)(F)C2(CCN(c3ccccc3)C2)C1 (stereo not given)	31.4%
